Data taken from PubChem BioAssay AID1159580 (chemical genetic matrix, 2015).
The campaign covered roughly 5,500 compounds. About 2,000 (36%) were called active. Another 18% or so got no clear call; they are omitted. Cut-off read from the data, not from the text of the source: active = normalized growth mostly below about 0.91 (no sharp cut-off); inconclusive = no clear call, values can overlap the other calls; inactive = mostly above about 0.92. The list shows a part of the results.

Assay: chemical genetic growth profiling, strain panel (AID 1159580);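 note: tested at 20 µM; growth read once vehicle control cultures reached saturation at 30 °C; 1 = growth at the plate median or of vehicle wells; lower values mean less growth of the strain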
Details: growth OD

Measured: normalized growth

CCCCCC1C(=O)CCC1CC(=O)OC (stereo unspecified)
inactive: S. cerevisiae deletion strains, locus YJR043C, strain POL32, active compounds read low 0.991 | S. cerevisiae deletion strains, locus YJR066W, strain TOR1, active compounds read low 0.982 | S. cerevisiae deletion strains, locus YJR075W, strain HOC1, active compounds read low 1.01 | S. cerevisiae deletion strains, locus YKL009W, strain mrt4, active compounds read low 0.914 | S. cerevisiae deletion strains, locus YKL068W, active compounds read low 0.952 | S. cerevisiae deletion strains, locus YKL085W, strain MDH1 (second series), active compounds read low 0.96 | S. cerevisiae deletion strains, locus YKL085W, strain MDH1, active compounds read low 0.96 | S. cerevisiae deletion strains, locus YKL160W, strain elf1, active compounds read low 0.988 | S. cerevisiae deletion strains, locus YKR001C, strain vps1, active compounds read low 0.951 | S. cerevisiae deletion strains, locus YKR026C, strain gcn3, active compounds read low 0.976 | S. cerevisiae deletion strains, locus YKR091W, strain srl3, active compounds read low 0.982 | S. cerevisiae deletion strains, locus YLL001W, strain dnm1, active compounds read low 0.983 | S. cerevisiae deletion strains, locus YLL026W, active compounds read low 0.981 | S. cerevisiae deletion strains, locus YLL041C, strain sdh2, active compounds read low 0.982 | S. cerevisiae deletion strains, locus YLR027C, strain aat2, active compounds read low 0.983 | S. cerevisiae deletion strains, locus YLR039C, strain RIC1, active compounds read low 1.03 | S. cerevisiae deletion strains, locus YLR058C, strain SHM2, active compounds read low 1 | S. cerevisiae deletion strains, locus YLR102C, strain apc9, active compounds read low 0.956 | S. cerevisiae deletion strains, locus YLR113W, strain HOG1, active compounds read low 0.942 | S. cerevisiae deletion strains, locus YLR221C, strain rsa3, active compounds read low 0.985 | S. cerevisiae deletion strains, locus YLR258W, strain gsy2, active compounds read low 0.981 | S. cerevisiae deletion strains, locus YLR262C, strain YPT6 (second series), active compounds read low 1.02 | S. cerevisiae deletion strains, locus YLR262C, strain YPT6, active compounds read low 1.05 | S. cerevisiae deletion strains, locus YLR268W, strain sec22, active compounds read low 0.956 | S. cerevisiae deletion strains, locus YLR320W, strain mms22, active compounds read low 0.97 | S. cerevisiae deletion strains, locus YLR330W, strain CHS5, active compounds read low 0.97 | S. cerevisiae deletion strains, locus YLR342W, strain FKS1 (second series), active compounds read low 1.08 | S. cerevisiae deletion strains, locus YLR342W, strain FKS1, active compounds read low 0.984 | S. cerevisiae deletion strains, locus YLR357W, strain rsc2, active compounds read low 0.947 | S. cerevisiae deletion strains, locus YLR370C, strain arc18, active compounds read low 0.978 | S. cerevisiae deletion strains, locus YLR371W, strain rom2, active compounds read low 0.958 | S. cerevisiae deletion strains, locus YLR384C, strain iki3, active compounds read low 0.961 | S. cerevisiae deletion strains, locus YLR418C, strain cdc73, active compounds read low 1.02 | S. cerevisiae deletion strains, locus YML016C, strain PPZ1, active compounds read low 0.975 | S. cerevisiae deletion strains, locus YML032C, strain rad52, active compounds read low 0.983 | S. cerevisiae deletion strains, locus YML120C, strain ndi1, active compounds read low 0.994 | S. cerevisiae deletion strains, locus YML124C, strain tub3, active compounds read low 0.941 | S. cerevisiae deletion strains, locus YMR058W, strain fet3, active compounds read low 0.992 | S. cerevisiae deletion strains, locus YMR078C, strain ctf18, active compounds read low 0.945 | S. cerevisiae deletion strains, locus YMR125W, strain sto1, active compounds read low 0.971 | S. cerevisiae deletion strains, locus YMR129W, active compounds read low 0.973 | S. cerevisiae deletion strains, locus YMR205C, strain PFK2, active compounds read low 0.969 | S. cerevisiae deletion strains, locus YMR223W, strain ubp8, active compounds read low 0.981 | S. cerevisiae deletion strains, locus YMR231W, strain pep5, active compounds read low 0.97 | S. cerevisiae deletion strains, locus YMR263W, strain SAP30, active compounds read low 1.02 | S. cerevisiae deletion strains, locus YMR307W, strain GAS1, active compounds read low 1.24 | S. cerevisiae deletion strains, locus YNL067W, strain RPL9B, active compounds read low 1.03 | S. cerevisiae deletion strains, locus YNL071W, strain lat1, active compounds read low 0.988 | S. cerevisiae deletion strains, locus YNL153C, strain GIM3, active compounds read low 1.02 | S. cerevisiae deletion strains, locus YNL183C, strain NPR1, active compounds read low 0.928 | S. cerevisiae deletion strains, locus YNL209W, strain ssb2, active compounds read low 0.983 | S. cerevisiae deletion strains, locus YNL233W, strain BNI4, active compounds read low 1.04 | S. cerevisiae deletion strains, locus YNL248C, strain rpa49, active compounds read low 0.967 | S. cerevisiae deletion strains, locus YNL250W, strain rad50, active compounds read low 0.945 | S. cerevisiae deletion strains, locus YNL271C, strain bni1, active compounds read low 0.937 | S. cerevisiae deletion strains, locus YNL298W, strain CLA4, active compounds read low 0.966 | S. cerevisiae deletion strains, locus YNL307C, strain MCK1, active compounds read low 0.97 | S. cerevisiae deletion strains, locus YNL322C, strain KRE1 (second series), active compounds read low 0.981 | S. cerevisiae deletion strains, locus YNL322C, strain KRE1, active compounds read low 0.988 | S. cerevisiae deletion strains, locus YNR049C, strain mso1, active compounds read low 0.987 | S. cerevisiae deletion strains, locus YNR052C, strain pop2, active compounds read low 0.978 | S. cerevisiae deletion strains, locus YOL012C, strain htz1 1.15 | S. cerevisiae deletion strains, locus YOL147C, strain pex11, active compounds read low 0.965 | S. cerevisiae deletion strains, locus YOR001W, strain rrp6, active compounds read low 0.977 | S. cerevisiae deletion strains, locus YOR061W, strain CKA2, active compounds read low 0.99 | S. cerevisiae deletion strains, locus YOR069W, strain VPS5, active compounds read low 0.978 | S. cerevisiae deletion strains, locus YOR070C, strain gyp1, active compounds read low 0.972 | S. cerevisiae deletion strains, locus YOR080W, strain dia2, active compounds read low 0.974 | S. cerevisiae deletion strains, locus YOR083W, strain WHI5, active compounds read low 0.986 | S. cerevisiae deletion strains, locus YOR106W, strain vam3, active compounds read low 1.03 | S. cerevisiae deletion strains, locus YOR136W, strain idh2, active compounds read low 0.973 | S. cerevisiae deletion strains, locus YOR144C, strain elg1, active compounds read low 0.963 | S. cerevisiae deletion strains, locus YOR184W, strain ser1, active compounds read low 0.921 | S. cerevisiae deletion strains, locus YOR231W, strain MKK1, active compounds read low 0.977 | S. cerevisiae deletion strains, locus YOR265W, strain rbl2, active compounds read low 0.981 | S. cerevisiae deletion strains, locus YOR270C, strain vph1, active compounds read low 0.997 | S. cerevisiae deletion strains, locus YOR290C, strain snf2, active compounds read low 1 | S. cerevisiae deletion strains, locus YOR316C, strain cot1, active compounds read low 0.952 | S. cerevisiae deletion strains, locus YPL051W, strain arl3, active compounds read low 0.991 | S. cerevisiae deletion strains, locus YPL055C, strain LGE1, active compounds read low 1 | S. cerevisiae deletion strains, locus YPL078C, strain atp4, active compounds read low 0.975 | S. cerevisiae deletion strains, locus YPL106C, strain sse1, active compounds read low 0.999 | S. cerevisiae deletion strains, locus YPL240C, strain hsp82, active compounds read low 0.969 | S. cerevisiae deletion strains, locus YPL241C, strain CIN2, active compounds read low 0.977 | S. cerevisiae deletion strains, locus YPL256C, strain CLN2, active compounds read low 0.97 | S. cerevisiae deletion strains, locus YPR119W, strain clb2, active compounds read low 0.939 | S. cerevisiae deletion strains, locus YPR141C, strain kar3, active compounds read low 0.944 | S. cerevisiae deletion strains, locus YPR163C, strain tif3, active compounds read low 0.963 | S. cerevisiae deletion strains, locus YPR167C, strain met16, active compounds read low 0.959 | S. cerevisiae deletion strains, strain wtn01, active compounds read low 0.962 | S. cerevisiae strains, strain wild type, active compounds read low 1
